Measurements taken from PubChem BioAssay (Tox21).
Inconclusive results are not listed. Where a structure was tested more than once in an assay, its records may differ in their call. Active and inactive are the calls of the source. Unless noted, calls follow the shape of the full dose curve.

Tests used:
[1] = Nuclear factor erythroid 2-related factor 2/antioxidant responsive element (Nrf2/ARE) small molecule agonists: qHTS cell viability counter screen in human keratinocytes (AID 1919968; active = well fitted curve in the direction sought with a large enough effect in the repeat runs; an effect the other way counts as inactive or inconclusive; also: nearly all actives have a fitted effect of over 55% in size; also: potency is read from the fitted curve at half-maximal effect)
Procedure, shortened: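 Measured as CellTiter-Fluor fluorescence, this readout tracks cytotoxicity in the same wells as the ARE-luciferase screen. HaCaT reporter cells (1,500/well) received compounds after a 5 h pre-incubation and were exposed for 23 h.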

[2] = biological target: KiSS-1 receptor (Homo sapiens) (UniProt Q969F8); experiment: Human kisspeptin (KISS1R) small molecule agonists, calcium flux assay in KISS1R-HEK293 cells (AID 1920064; active = well fitted curve in the direction sought with a large enough effect in the repeat runs; an effect the other way counts as inactive or inconclusive)
Procedure, shortened: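 Measures KISS1R agonism through calcium-sensitive dye fluorescence in stably transfected HEK293 cells, read for 3 min after pin-tool compound delivery; 15-point titrations in triplicate.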

[3] = G protein-coupled receptor (GPCR) small molecule agonists, calcium flux assay: HEK293 wild type cell line counter screen (AID 1920065)
Procedure, shortened: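 Readout: fluorescence at 480 nm excitation/540 nm emission, sampled at 1 s intervals for 3 min. Cells had been cultured 18 h, then dye-loaded 1 h at 37 C before compound or ATP addition.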

[4] = p53 small molecule agonists, cell-based qHTS assay with human liver microsomes (AID 1963577)
Procedure, shortened: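 Compounds act here after metabolic activation: human liver microsomes and NADPH, both at 0.5 mg/mL final, were co-added to p53RE-bla cells. Incubation ran 16 h at 37 C, followed by LiveBLAzer detection.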

[5] = p53 small molecule agonists, cell-based qHTS assay with rat liver microsomes (AID 1963578)
Procedure, shortened: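 Read-out is beta-lactamase reporter fluorescence (LiveBLAzer, 2 h, room temperature, dark) in p53RE-bla cells treated 16 h at 37 C with compound, rat liver microsomes and NADPH, both 0.5 mg/mL final.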

[6] = p53 small molecule agonists, cell-based qHTS assay with human liver microsomes: qHTS cell viability counter screen (AID 1963579); also: nearly all actives have a fitted effect of over 45% in size; also: potency is read from the fitted curve at half-maximal effect
Procedure, shortened: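 Cells carrying the p53 response-element beta-lactamase reporter are treated for 16 h at 37 C with test compounds in the presence of human liver microsomes and NADPH (both 0.5 mg/mL final); ATP-based CellTiter-Glo luminescence then reports viability.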

[7] = p53 small molecule agonists, cell-based qHTS assay with rat liver microsomes: qHTS cell viability counter screen (AID 1963580); also: nearly all actives have a fitted effect of over 45% in size; also: potency is read from the fitted curve at half-maximal effect
Procedure, shortened: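 HCT-116 p53RE-bla, 4,000 cells/well, 5 h pre-incubation; cpd + rat liver microsomes 0.5 mg/mL + NADPH 0.5 mg/mL (final); 16 h, 37 C; CellTiter-Glo, 30 min RT; luminescence.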

[8] = p53 small molecule agonists, cell-based qHTS assay: qHTS cell viability counter screen (AID 1963581); also: nearly all actives have a fitted effect of over 45% in size; also: potency is read from the fitted curve at half-maximal effect
Procedure, shortened: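 In the same plates used for the p53 bla reporter, HCT-116 cells given compounds for 16 h at 37 C received CellTiter-Glo; luminescence was recorded 30 min later at room temperature.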

[9] = biological target: 5-hydroxytryptamine receptor 2A (Homo sapiens) (UniProt P28223); experiment: 5-hydroxytryptamine receptor 2A (HTR2A) small molecule antagonists, cell-based qHTS assay (AID 1963586); also: nearly all actives have a fitted effect of over 45% in size; also: potency is read from the fitted curve at half-maximal effect
Procedure, shortened: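 Antagonist-mode intracellular calcium assay: DOI (4 nM) added after 5 min compound pre-incubation at room temperature to dye-loaded HTR2A-CHO cells. Fluorescence followed for 3 min, sampled every second.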

[10] = biological target: 5-hydroxytryptamine receptor 2A (Homo sapiens) (UniProt P28223); experiment: 5-hydroxytryptamine receptor 2A (HTR2A) small molecule agonists, cell-based qHTS assay (AID 1963587); also: nearly all actives have a fitted effect of over 30% in size; also: potency is read from the fitted curve at half-maximal effect
Procedure, shortened: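 Kinetic calcium-flux fluorescence (2 min, 1 sec intervals) after compound addition in agonist mode. HTR2A-CHO cells were cultured 18 h, then dye-loaded 1 h at 37 C.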

[11] = biological target: Muscarinic acetylcholine receptor M1 (Homo sapiens) (UniProt P11229); experiment: Cholinergic receptor muscarinic 1 (CHRM1) small molecule agonists, cell-based qHTS assay (AID 1963589); also: nearly all actives have a fitted effect of over 35% in size; also: potency is read from the fitted curve at half-maximal effect
Procedure, shortened: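 Each compound was tested at 15 concentrations across three independent runs on dye-loaded CHO cells stably expressing human CHRM1, reading intracellular calcium fluorescence kinetically at 1 sec intervals.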

[12] = biological target: Beta-2 adrenergic receptor (Homo sapiens) (UniProt P07550); experiment: Adrenergic beta2 receptor (ADRB2) small molecule antagonists, cell-based qHTS assay (AID 1963592); also: series mostly up to about 92 µM; nearly all actives have a fitted effect of over 50% in size
Procedure, shortened: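 Cells (CHO, stable ADRB2 overexpression) incubated 18-20hr at 37C; compounds added from DMSO; agonist mix (1nM isoproterenol, 100uM IBMX, 25uM Ro-20-1724) added; 0.5hr RT; d2-cAMP and anti-cAMP-cryptate added; 1hr RT; 665/615 nm read.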

[13] = biological target: D(2) dopamine receptor (Homo sapiens) (UniProt P14416); experiment: Dopamine D2 receptor (DRD2) small molecule agonists, cell-based qHTS assay (AID 1963594); also: nearly all actives have a fitted effect of over 35% in size
Procedure, shortened: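 cAMP accumulation in DRD2-HEK293 cells measured by HTRF after 1 h detection; compounds added 10 min before NKH477 (200nM […]) forskolin-analogue stimulation, 30 min at room temperature, with Ro20-1724 present at 0.1 mM final.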

[14] = p53 small molecule agonists, cell-based qHTS assay (AID 1963582; active = well fitted activation curve with a large enough effect in the signal ratio in the repeat runs, not every such curve was filed as active; the % refers to the signal ratio)
Procedure, shortened: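 Compounds are pin-transferred in DMSO onto p53RE-bla cells and incubated 16 h at 37 C. The B/G FRET beta-lactamase substrate is then applied for 2 h at RT and fluorescence recorded.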

[15] = cAMP Responsive Elements (CRE) small molecule agonists, cell-based qHTS assay (AID 1963590)
Procedure, shortened: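 Cell line: CRE-bla HEK 293T; medium DMEM/10% dialyzed FBS/0.1 mM NEAA/1 mM pyruvate/25 mM HEPES; 3 h compound exposure; beta-lactamase FRET readout after 2 h substrate loading at RT.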

[16] = cAMP Responsive Elements (CRE) small molecule antagonists, cell-based qHTS assay (AID 1963591; active = well fitted inhibition curve with a large enough effect in the signal ratio in the repeat runs, not every such curve was filed as active; the % refers to the signal ratio)
Procedure, shortened: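 Inhibition of NKH477-driven (0.25 uM final) CRE-beta-lactamase signal in HEK293T cells, 3 h compound exposure at 37 °C, detected by FRET substrate fluorescence.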

[17] = biological target: D(2) dopamine receptor (Homo sapiens) (UniProt P14416); experiment: Dopamine D2 receptor (DRD2) small molecule antagonists, cell-based qHTS assay (AID 1963595; active = well fitted inhibition curve with a large enough effect in the signal ratio in the repeat runs, with a control signal flat; the % refers to the signal ratio)
Procedure, shortened: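 Readout: HTRF cAMP, cAMP-d2 competing with cellular cAMP for anti-cAMP cryptate, read after 1 h. Cells: DRD2-HEK293. Conditions: 0.1 mM Ro20-1724, 12 nM quinpirole, 200 nM NKH477, 30 min RT.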

[18] = biological target: Muscarinic acetylcholine receptor M1 (Homo sapiens) (UniProt P11229); experiment: Cholinergic receptor muscarinic 1 (CHRM1) small molecule antagonists, cell-based qHTS assay (AID 1963588); also: nearly all actives have a fitted effect of over 40% in size
Procedure, shortened: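 CHRM1-CHO calcium-flux assay, antagonist mode. Cells were seeded 18 h, dye-loaded 1 h at 37 C and given compound for 5 min at RT, then acetylcholine was added at 50nM. FDSS fluorescence was read 3 min; 15 concentrations, three runs.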

[19] = biological target: Beta-2 adrenergic receptor (Homo sapiens) (UniProt P07550); experiment: Adrenergic beta2 receptor (ADRB2) small molecule agonists, cell-based qHTS assay (AID 1963593);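 also: CHO cells stably overexpressing human ADRB2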
Procedure, shortened: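 CHO cells stably over-expressing ADRB2 were plated overnight at 37C, then dosed with compounds plus a stimulation mix containing 100uM IBMX and 25uM Ro-20-1724 for 0.5hr at room temperature. cAMP was measured by HTRF competition, 1hr.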

[20] = biological target: Gonadotropin-releasing hormone receptor (Homo sapiens) (UniProt P30968); experiment: Human gonadotropin-releasing hormone receptor (GnRHR) small molecule agonists, calcium flux assay in GnRHR-HEK293 cells (AID 1920063); also: nearly all actives have a fitted effect of over 35% in size
Procedure, shortened: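 Fluorescence kinetics (480 nm excitation, 540 nm emission; 3 min, 1 s steps) report calcium mobilisation in human GnRHR-HEK293 cells in agonist mode. Dye incubation: 1 h, 37 C.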

Measured: Potency

Chain of KiSS-1 receptor (Homo sapiens) (Q969F8 whole entry, looked up): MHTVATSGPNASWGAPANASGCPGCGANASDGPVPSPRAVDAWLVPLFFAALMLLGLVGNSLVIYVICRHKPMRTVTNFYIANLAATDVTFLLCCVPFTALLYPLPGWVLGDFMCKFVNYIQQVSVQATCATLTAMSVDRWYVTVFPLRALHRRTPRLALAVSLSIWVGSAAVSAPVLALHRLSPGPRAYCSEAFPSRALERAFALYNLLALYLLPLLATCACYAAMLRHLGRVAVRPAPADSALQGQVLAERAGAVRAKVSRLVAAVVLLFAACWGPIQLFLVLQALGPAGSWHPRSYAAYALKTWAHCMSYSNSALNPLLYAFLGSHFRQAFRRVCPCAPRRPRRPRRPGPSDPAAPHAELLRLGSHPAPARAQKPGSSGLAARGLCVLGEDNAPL
Chain of Muscarinic acetylcholine receptor M1 (Homo sapiens) (P11229 whole entry, looked up): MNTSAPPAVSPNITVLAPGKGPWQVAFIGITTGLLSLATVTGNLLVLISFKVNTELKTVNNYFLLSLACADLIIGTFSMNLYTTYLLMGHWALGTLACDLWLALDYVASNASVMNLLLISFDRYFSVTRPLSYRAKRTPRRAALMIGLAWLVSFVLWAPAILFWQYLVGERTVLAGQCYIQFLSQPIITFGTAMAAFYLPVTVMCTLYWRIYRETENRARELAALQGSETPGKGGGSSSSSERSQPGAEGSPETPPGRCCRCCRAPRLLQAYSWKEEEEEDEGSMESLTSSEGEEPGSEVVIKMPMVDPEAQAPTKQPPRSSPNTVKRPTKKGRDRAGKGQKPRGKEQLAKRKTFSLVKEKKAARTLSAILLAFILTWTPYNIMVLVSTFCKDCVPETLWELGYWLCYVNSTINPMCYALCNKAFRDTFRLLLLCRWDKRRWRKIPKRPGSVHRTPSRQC
Chain of Beta-2 adrenergic receptor (Homo sapiens) (P07550 whole entry, looked up): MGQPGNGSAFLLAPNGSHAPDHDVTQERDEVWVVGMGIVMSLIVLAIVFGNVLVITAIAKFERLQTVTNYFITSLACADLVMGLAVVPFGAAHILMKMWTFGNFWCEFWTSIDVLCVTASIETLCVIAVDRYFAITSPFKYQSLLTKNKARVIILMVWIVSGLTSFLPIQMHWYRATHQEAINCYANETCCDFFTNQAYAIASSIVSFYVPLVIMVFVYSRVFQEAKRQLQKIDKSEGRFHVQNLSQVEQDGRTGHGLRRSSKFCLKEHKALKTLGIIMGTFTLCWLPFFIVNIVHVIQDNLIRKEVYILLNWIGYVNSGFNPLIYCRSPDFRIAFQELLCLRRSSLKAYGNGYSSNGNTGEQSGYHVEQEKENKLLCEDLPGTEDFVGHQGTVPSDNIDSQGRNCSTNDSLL
Chain of 5-hydroxytryptamine receptor 2A (Homo sapiens) (P28223 whole entry, looked up): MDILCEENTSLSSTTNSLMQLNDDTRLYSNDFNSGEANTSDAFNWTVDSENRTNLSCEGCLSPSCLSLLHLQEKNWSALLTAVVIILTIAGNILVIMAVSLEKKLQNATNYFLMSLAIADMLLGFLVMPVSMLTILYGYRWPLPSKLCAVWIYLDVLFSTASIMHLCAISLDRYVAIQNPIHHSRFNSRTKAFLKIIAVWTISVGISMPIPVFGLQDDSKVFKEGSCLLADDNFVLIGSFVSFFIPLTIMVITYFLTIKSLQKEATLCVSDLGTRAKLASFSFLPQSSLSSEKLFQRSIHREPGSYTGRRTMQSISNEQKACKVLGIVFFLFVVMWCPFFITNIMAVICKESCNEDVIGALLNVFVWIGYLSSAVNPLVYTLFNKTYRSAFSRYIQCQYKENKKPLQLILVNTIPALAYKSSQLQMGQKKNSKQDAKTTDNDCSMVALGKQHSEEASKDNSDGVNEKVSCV
Chain of D(2) dopamine receptor (Homo sapiens) (P14416 whole entry, looked up): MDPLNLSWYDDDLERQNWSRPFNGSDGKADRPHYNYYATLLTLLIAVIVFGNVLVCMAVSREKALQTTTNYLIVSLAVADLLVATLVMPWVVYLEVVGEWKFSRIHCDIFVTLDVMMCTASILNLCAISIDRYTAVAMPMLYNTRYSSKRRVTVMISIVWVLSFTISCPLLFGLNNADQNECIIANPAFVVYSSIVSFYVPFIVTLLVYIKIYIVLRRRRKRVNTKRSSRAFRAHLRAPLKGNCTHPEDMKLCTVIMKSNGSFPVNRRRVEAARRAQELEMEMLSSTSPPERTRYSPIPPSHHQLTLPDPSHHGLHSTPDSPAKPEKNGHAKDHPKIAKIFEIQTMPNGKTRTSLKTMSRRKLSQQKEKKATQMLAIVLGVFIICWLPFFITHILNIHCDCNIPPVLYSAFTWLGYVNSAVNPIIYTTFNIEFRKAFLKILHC
Chain of Gonadotropin-releasing hormone receptor (Homo sapiens) (P30968 whole entry, looked up): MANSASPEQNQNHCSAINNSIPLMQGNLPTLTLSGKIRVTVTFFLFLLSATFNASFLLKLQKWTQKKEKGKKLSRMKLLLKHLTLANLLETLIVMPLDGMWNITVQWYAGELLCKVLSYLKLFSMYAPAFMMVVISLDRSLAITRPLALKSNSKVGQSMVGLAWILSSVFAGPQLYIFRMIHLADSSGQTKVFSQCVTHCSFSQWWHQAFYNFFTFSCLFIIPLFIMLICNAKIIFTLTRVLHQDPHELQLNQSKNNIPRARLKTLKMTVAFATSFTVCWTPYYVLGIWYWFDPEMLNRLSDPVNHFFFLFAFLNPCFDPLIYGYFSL

CC(C)(C)CC(C)(C)c1ccc(O)cc1
16.2 µM (active) and inactive: [6]
49 µM (active) and inactive: [11]
active: [1] 27.3 µM | [8] 43.2 µM | [10] 34.7 µM
18.8 µM (active) and inactive: [9]
37.4 µM (active) and inactive: [7]
inactive: [2] | [3] | [4] | [5] | [12] | [13]

CCOS(C)(=O)=O
not listed: [18] | [19] | [20]
inactive: all other assays above

O=C(O)C(F)(F)C(F)(F)C(F)(F)C(F)(F)C(F)(F)C(F)(F)C(F)(F)C(F)(F)C(F)(F)C(F)(F)F
not listed: [19] | [20]
inactive: all other assays above

CCNc1nc(Cl)nc(NCC)n1
not listed: [16] | [20]
inactive: all other assays above

CCOC(=O)c1ccccc1S(=O)(=O)NC(=O)Nc1nc(Cl)cc(OC)n1
not listed: [19] | [20]
inactive: all other assays above

COc1ccc2c3c1O[C@H]1[C@H](O)CC[C@H]4[C@@H](C2)N(C)CC[C@@]341
not listed: [11] | [12] | [18] | [20]
inactive: all other assays above

CCCCCCI
not listed: [12] | [19] | [20]
inactive: all other assays above

CCC(C)n1c(=O)[nH]c(C)c(Br)c1=O (stereo not given)
not listed: [12] | [13] | [20]
inactive: all other assays above

Nc1cccc(Cl)c1
not listed: [5] | [18] | [20]
inactive: all other assays above

O=[N+]([O-])c1ccc(Cl)cc1
not listed: [13] | [19] | [20]
inactive: all other assays above

Cc1ccc(N)cc1N
not listed: [12] | [15] | [19] | [20]
inactive: all other assays above

Cc1ccccc1N
not listed: [12] | [13] | [19] | [20]
inactive: all other assays above

Cc1ccc(C(=O)Cl)cc1
not listed: [7] | [20]
inactive: all other assays above

CN(C)NC(=O)CCC(=O)O
not listed: [12] | [20]
inactive: all other assays above

C(CCOCC1CO1)COCC1CO1 (stereo not given)
not listed: [19]
inactive: all other assays above
